# From PubChem BioAssay (EPA / NIEHS)
# Results filed as inconclusive are left out. Activity calls are given as the source filed them. How the source made its calls: active means hit-call score of the fitted dose curve at least 0.9, where 1 is the maximum; inconclusive means response in the unintended direction; inactive means score below 0.9.
# Target: Estrogen receptor beta (Homo sapiens) (UniProt Q92731)
# Assay: OT_ER_ERbERb_0480: Odyssey Thera (OT) 8-hour HEK293T Protein-Complementation Assay for Estrogen Receptor-beta/-beta Homodimer (AID 2283357)
# Method in brief: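 Homodimerization of ER-beta LBD measured by protein-fragment complementation in HEK293T; 8 h dosing; fixed, Draq5 counterstain; fluorescence intensity gain over DMSO baseline, positive fitting direction; laser scanning cytometry.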
# Estrogen receptor beta (Homo sapiens), sequence (Q92731 whole entry, looked up): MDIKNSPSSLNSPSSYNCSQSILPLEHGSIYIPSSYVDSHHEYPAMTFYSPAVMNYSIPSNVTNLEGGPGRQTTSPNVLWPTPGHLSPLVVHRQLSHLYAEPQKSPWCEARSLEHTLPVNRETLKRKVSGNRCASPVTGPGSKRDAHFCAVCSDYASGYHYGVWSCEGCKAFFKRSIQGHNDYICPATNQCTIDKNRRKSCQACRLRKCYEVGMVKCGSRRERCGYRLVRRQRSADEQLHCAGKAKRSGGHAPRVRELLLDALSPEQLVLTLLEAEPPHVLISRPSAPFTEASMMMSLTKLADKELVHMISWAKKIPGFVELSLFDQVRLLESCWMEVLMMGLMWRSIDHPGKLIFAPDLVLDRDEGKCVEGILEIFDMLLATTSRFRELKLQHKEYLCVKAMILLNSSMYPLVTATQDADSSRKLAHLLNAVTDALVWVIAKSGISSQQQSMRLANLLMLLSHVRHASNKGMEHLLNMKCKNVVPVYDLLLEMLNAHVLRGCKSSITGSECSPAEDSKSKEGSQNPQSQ
SMILES,outcome,AC50
CSCCC=O,inactive,–
BrCc1cccc(Oc2ccccc2)c1,–,60.7 µM (active)
OCc1cccc(Oc2ccccc2)c1,–,47.7 µM (active)
Nc1ccc(N)c2c1C(=O)c1ccccc1C2=O,inactive,–
CCCCCCC(=O)c1ccccc1,inactive,–
CCOC(=O)[C@@H](C)Oc1ccc(Oc2nc3ccc(Cl)cc3o2)cc1,inactive,–
C#CC(C)(O)CC(C)C (stereo not drawn),inactive,–
C=C[Si]1(C)O[Si](C)(C=C)O[Si](C)(C=C)O[Si](C)(C=C)O1 (stereo not drawn),–,23.8 µM (active)
CCCCCCCCC=CCCCCCCCC1=NCCN1CCO,inactive,–
COS(=O)(=O)O,inactive,–
CC1CCC(C(C)C)C(O)C1 (stereo not drawn),inactive,–
CC(C)Nc1nc(N)nc(Cl)n1,inactive,–
CCc1ccc(O)cc1,inactive,–
O=C(c1ccccc1)C(O)c1ccccc1 (stereo not drawn),inactive,–
C[C@H]1O[C@@H](O[C@H]2[C@@H](O)C[C@H](O[C@H]3[C@@H](O)C[C@H](O[C@H]4CC[C@@]5(C)[C@H](CC[C@@H]6[C@@H]5C[C@@H](O)[C@]5(C)[C@@H](C7=CC(=O)OC7)CC[C@]65O)C4)O[C@@H]3C)O[C@@H]2C)C[C@H](O)[C@@H]1O,inactive,–
C=C1CC[C@H](O)C/C1=C/C=C1\CCC[C@]2(C)[C@@H]([C@H](C)/C=C/[C@H](C)C(C)C)CC[C@@H]12,inactive,–
CCc1cc(Cc2cc(CC)cc(C(C)(C)C)c2O)c(O)c(C(C)(C)C)c1,inactive,–
CCCCCCCCCCCCCC(=O)OCC(O)CO (stereo not drawn),inactive,–
Nc1ccccc1[N+](=O)[O-],inactive,–
CCC1(C)NC(=O)NC1=O (stereo not drawn),inactive,–
COC(=O)c1ccc(C)cc1C1=NC(C)(C(C)C)C(=O)N1 (stereo not drawn) (tested in a mixture with another compound),inactive,–
CC(=O)O[C@H]1C[C@@H]2CC[C@@]1(C)C2(C)C,inactive,–
CN1C(=O)c2ccccc2C1=O,inactive,–
CC(C=O)Cc1ccc(C(C)(C)C)cc1 (stereo not drawn),inactive,–
CCOC(=O)c1ccc(N)cc1,inactive,–
CN1CCOCC1,inactive,–
CCCCCCCCCC(=O)OC,inactive,–
CC(C)CCCCCCc1ccc(OCCOCCO)cc1,–,38.6 µM (active)
